According to the supplement of paper PMC13380429:

System: Vero E6 infected with SARS-CoV-2
Assay: inhibition of SARS-CoV-2 cytopathic effect; higher = more antiviral protection, active = above 15
Details: 48 h

SMILES	inhibition of SARS-CoV-2 cytopathic effect (1 nM)	inhibition of SARS-CoV-2 cytopathic effect (8.33 nM)	inhibition of SARS-CoV-2 cytopathic effect (100 nM)	inhibition of SARS-CoV-2 cytopathic effect (833.33 nM)	inhibition of SARS-CoV-2 cytopathic effect (10000 nM)
CCc1cccc(CC)c1NC(=O)c1nn(C)c2c1CCc1cnc(Nc3ccc(C(=O)NC4CCN(C)CC4)cc3OC(F)(F)F)nc1-2	1.19% (inactive)	3.71% (inactive)	1.53% (inactive)	0.13% (inactive)	5.39% (inactive)
CC1CCC(NC(=O)N(CCCl)N=O)CC1 (stereo not given) [semustine]	1.43% (inactive)	1.15% (inactive)	-3.63% (inactive)	-1.54% (inactive)	0.45% (inactive)
CC(C)c1ccc(CC(=O)N2CCC[C@@H](c3cccc(OC(C)(C)C(=O)O)c3)C2)cc1	0.54% (inactive)	0.54% (inactive)	-0.36% (inactive)	1.87% (inactive)	-0.15% (inactive)
O=C(NCCN1CCC2(CC1)C(=O)NCN2c1cccc(F)c1)c1ccc(F)c(F)c1	3.32% (inactive)	2.54% (inactive)	0.98% (inactive)	1.22% (inactive)	22% (active)
O=C(NO)C1(CS(=O)(=O)c2ccc(Oc3ccc(Cl)cc3)cc2)CCOCC1	-0.75% (inactive)	-2.34% (inactive)	0.31% (inactive)	-0.91% (inactive)	-11.7% (inactive)
Cc1cc(Nc2ncnc3ccc(NC4=NC(C)(C)CO4)cc23)ccc1Oc1ccn2ncnc2c1 [tucatinib]	-2.37% (inactive)	0.54% (inactive)	-5.16% (inactive)	-3.64% (inactive)	-12.7% (inactive)
CC(/C=C1\SC(=S)N(CC(=O)O)C1=O)=C\c1ccccc1 [epalrestat]	-1.25% (inactive)	-1.52% (inactive)	-1.17% (inactive)	1.15% (inactive)	-0.07% (inactive)
CC(C)(C)NCC(O)COc1cccc2[nH]c(=O)[nH]c12 (stereo not given)	-0.75% (inactive)	-0.25% (inactive)	-0.12% (inactive)	-0.11% (inactive)	-0.04% (inactive)
O=[N+]([O-])c1cncn1CCN1CCOCC1 [nimorazole]	-1.41% (inactive)	-0.32% (inactive)	0.99% (inactive)	0.22% (inactive)	-0.02% (inactive)
NCCNc1ccc(NCCN)c2c1C(=O)c1ccncc1C2=O [pixantrone]	-1.68% (inactive)	0.16% (inactive)	-1.63% (inactive)	1.22% (inactive)	1.13% (inactive)
O=C(NCc1ccc2c(c1)OCO2)c1c(Cl)cccc1Cl [alda-1]	-2.37% (inactive)	0.82% (inactive)	-2.66% (inactive)	-5.92% (inactive)	-3.23% (inactive)
O=C(/C=C/c1cccc(F)c1)NC1CC1 [cinflumide]	2.05% (inactive)	3.3% (inactive)	0.17% (inactive)	2.25% (inactive)	8.23% (inactive)
CNCCC=C1c2ccccc2CCc2ccccc21 [nortriptyline]	1.29% (inactive)	-0.85% (inactive)	0.56% (inactive)	1.26% (inactive)	-4.8% (inactive)
C[C@H](NC(=O)C(C)(C)Oc1ccc(C(F)(F)F)cn1)[C@@H](Cc1ccc(Cl)cc1)c1cccc(C#N)c1 [taranabant]	-0.8% (inactive)	0.33% (inactive)	-2.11% (inactive)	1.39% (inactive)	-5.97% (inactive)
Cc1c(-c2ccccc2)oc2c(C(=O)OCCN3CCCCC3)cccc2c1=O [flavoxate]	-1.05% (inactive)	0.44% (inactive)	0.93% (inactive)	-0.65% (inactive)	0.61% (inactive)
COc1cc2ncnc(Sc3nnc(C)s3)c2cc1OC	-1.42% (inactive)	0.72% (inactive)	3.01% (inactive)	1.54% (inactive)	24.4% (active)
C=C[C@]1(C)C[C@@H](OC(=O)CSC(C)(C)CNC(=O)[C@H](N)C(C)C)[C@]2(C)[C@H](C)CC[C@]3(CCC(=O)[C@H]32)[C@@H](C)[C@@H]1O [valnemulin]	-0.47% (inactive)	-0.46% (inactive)	-2.63% (inactive)	-4.5% (inactive)	-4.72% (inactive)
CN1[C@@H]2CC[C@H]1C[C@@H](OC(=O)c1c[nH]c3ccccc13)C2 [tropisetron]	-1.26% (inactive)	-1.1% (inactive)	1.21% (inactive)	1.27% (inactive)	-1.17% (inactive)
CCc1c(C(=O)NCCc2ccc(N3CCCCC3)cc2)[nH]c2ccc(Cl)cc12	1.1% (inactive)	2.93% (inactive)	4.96% (inactive)	2.28% (inactive)	-2.19% (inactive)
Cl/C=C\C[N+]12CN3CN(CN(C3)C1)C2 [1-((Z)-3-chloroallyl)-1,3,5,7-tetraazaadamantan-1-ium]	0% (inactive)	0.47% (inactive)	-0.23% (inactive)	2.67% (inactive)	5.36% (inactive)

SMILES	inhibition of SARS-CoV-2 cytopathic effect (1 nM)	inhibition of SARS-CoV-2 cytopathic effect (8.33 nM)	inhibition of SARS-CoV-2 cytopathic effect (100 nM)	inhibition of SARS-CoV-2 cytopathic effect (833.33 nM)	inhibition of SARS-CoV-2 cytopathic effect (10000 nM)
O=c1c(O)c(-c2ccc(O)cc2)oc2cc(O)cc(O)c12 [kaempferol]	-3.6% (inactive)	12% (inactive)	-1.58% (inactive)	1.56% (inactive)	11.2% (inactive)
CC(C)c1ccc(NC(=O)c2cccs2)c(-c2nc3ccccc3[nH]c2=O)c1	-1.18% (inactive)	-0.5% (inactive)	0.48% (inactive)	-0.61% (inactive)	-1.09% (inactive)
Cn1cc(C(=O)OCC2CCN(CCNS(C)(=O)=O)CC2)c2ccccc21	-2.5% (inactive)	4.63% (inactive)	5.3% (inactive)	6.93% (inactive)	-0.18% (inactive)
CCN(CC)CC#CCOC(=O)C(O)(c1ccccc1)C1CCCCC1 (stereo not given) [oxybutynin]	-1.83% (inactive)	-0.13% (inactive)	-0.11% (inactive)	0.84% (inactive)	8.9% (inactive)
CCCCCCCCOc1ccccc1C(=O)Nc1ccc(C(=O)OCC[N+](C)(CC)CC)cc1 [otilonium]	2.76% (inactive)	-0.22% (inactive)	1.35% (inactive)	1.63% (inactive)	0.68% (inactive)
CCN(CC)CCOc1ccc2c(c1)C(=O)c1cc(OCCN(CC)CC)ccc1-2 [tilorone]	-0.99% (inactive)	0.89% (inactive)	1.34% (inactive)	0.62% (inactive)	24.9% (active)
CCOC(=O)C1=CCCC[C@H]1S(=O)(=O)Nc1ccc(F)cc1Cl [resatorvid]	1.61% (inactive)	1.54% (inactive)	3.21% (inactive)	0.29% (inactive)	-0.49% (inactive)
O=C1NCCc2[nH]c(-c3ccncc3)cc21	-0.31% (inactive)	-0.69% (inactive)	-1% (inactive)	-0.56% (inactive)	-3.45% (inactive)
O=C(NO)c1ccc2[nH]c(=O)c(CCCc3ccccc3)nc2c1	1.82% (inactive)	3.66% (inactive)	0.97% (inactive)	1.93% (inactive)	-2.66% (inactive)
N.N.O=C([O-])C[O-].[Pt+2] [nedaplatin]	-3.28% (inactive)	-2.76% (inactive)	-0.64% (inactive)	-1.21% (inactive)	-2.85% (inactive)
CCC(=O)O[C@]1(C(=O)CCl)[C@@H](C)C[C@H]2[C@@H]3CCC4=CC(=O)C=C[C@]4(C)[C@@]3(F)[C@@H](O)C[C@@]21C [clobetasol-propionate]	1.28% (inactive)	1.27% (inactive)	0.69% (inactive)	0.48% (inactive)	3.52% (inactive)
CCOP(=S)(OCC)Oc1nc(Cl)c(Cl)cc1Cl [chlorpyrifos]	0.53% (inactive)	2.45% (inactive)	-0.67% (inactive)	0.54% (inactive)	-4.79% (inactive)
O=C(OCCN1CCOCC1)c1cccnc1Nc1cccc(C(F)(F)F)c1 [morniflumate]	-1.61% (inactive)	-3.25% (inactive)	-3.87% (inactive)	-4.12% (inactive)	-5.47% (inactive)
Cc1nc[nH]c1CCN [4-methylhistamine]	-0.91% (inactive)	-0.74% (inactive)	-0.39% (inactive)	-2.08% (inactive)	0% (inactive)
CNC(=C[N+](=O)[O-])NCCSCc1ccc(CN(C)C)o1 [ranitidine]	2.45% (inactive)	2.26% (inactive)	2.56% (inactive)	0.8% (inactive)	1.08% (inactive)
Nc1nc(O)c2[nH]nnc2n1 [azaguanine-8]	1.2% (inactive)	2% (inactive)	1.6% (inactive)	1.36% (inactive)	6.36% (inactive)
CC[C@]1(O)C[C@@H]2CN(CCc3c([nH]c4ccccc34)[C@@](C(=O)OC)(c3cc4c(cc3OC)N(C)[C@H]3[C@@](O)(C(=O)OC)[C@H](OC(C)=O)[C@]5(CC)C=CCN6CC[C@]43[C@@H]65)C2)C1 [Vinblastine (sulfate)]	-0.48% (inactive)	1.74% (inactive)	-0.03% (inactive)	0.75% (inactive)	-0.15% (inactive)
CCCCc1nc(Cl)c(C(=O)O)n1Cc1ccc(-c2ccccc2-c2nn[nH]n2)cc1 [carboxylosartan]	1.07% (inactive)	1.82% (inactive)	1.92% (inactive)	0.51% (inactive)	0.68% (inactive)
CCN(CC)C(=S)S [ditiocarb-sodium-trihydrate]	0.85% (inactive)	-0.21% (inactive)	0.86% (inactive)	-0.23% (inactive)	23.6% (active)
COC1=C[C@@H]2[C@@H]3Cc4ccc(OC)c(O)c4[C@]2(CCN3C)CC1=O [sinomenine]	-1.85% (inactive)	0.19% (inactive)	-1.8% (inactive)	2.51% (inactive)	0.68% (inactive)
